Molecules are shown by their SMILES. Screen size: about 69,000 compounds; about 8,600 (12%) showed an effect of 50% or more. This is one part of a sample in which strong results are shown more often than they occur.

117 compounds from ChEMBL document CHEMBL4513216, “Probing the Open Global Health Chemical Diversity Library for Multistage-Active Starting Points for Next-Generation Antimalarials” (ACS Infect Dis, 2020) can be followed below.

This test deals with Plasmodium berghei. Description: Screen against P. berghei liver stage (PbLuc), transformed with Luciferase, at 10uM. In kind it is functional, HepG2. As to conditions: tested at 10 uM.
`COCc1nc(CN(CC(N)=O)C(C)C)cs1`: the INHIBITION amounted to 42%. The result for `CC(=O)c1cn(CCC(=O)N[C@@H](CC(C)C)C(=O)O)c2ccccc12` reads 11.9%.

Take `OCC1(O)CCCN(Cc2nnc(-c3ccccc3)o2)CC1` (configuration not stated): the INHIBITION is 21.2%. For the compound `CN(C)[C@@H]1CCN(C(=O)c2ccco2)[C@H]1Cc1cnn(C)c1`, the INHIBITION is on record as 33.4%. The result for `COc1ccc(NC(=O)CSC(F)(F)F)cn1` reads 66.7%; that for `CCCS(=O)(=O)N1CCc2nc(N3CCOCC3)nc(N(C)C)c2C1`, 43.8%; that for `CCc1ccc(-c2cn3c(C(=O)NCC(C)C(=O)NC)csc3n2)cc1` (configuration not stated), -147%. As to `C[C@@H](O)[C@H](NC(=O)c1csc2nc(-c3ccccc3F)cn12)C(N)=O`, the INHIBITION is 76.9%. Turning to `Cc1nn(C)c(C)c1S(=O)(=O)N1C[C@@H]2C[C@@H](C)O[C@@H]2C1`, the INHIBITION is 8.74%.

`O=C(CCc1nnc(-c2ccccc2)o1)N1CCCC1c1ccccn1` (configuration not stated): the INHIBITION came out at 17.8%. As for `Cc1cc(C)c(CNC(=O)NCCNc2ncccn2)c(=O)[nH]1`, the INHIBITION was 25.7%.

On to `CN(C)C[C@H]1OC[C@@H]2CCN(S(=O)(=O)c3ccccc3)C[C@@H]21`, for which the INHIBITION is 26.7%. Turning to `CC1(C)Cc2nc(C(C)(C)C)ncc2C(NC(=O)CN)C1` (configuration not stated), the INHIBITION was 36.8%. Take `COCC(=O)N1CCCC1c1cccc(C)c1C` (configuration not stated): the INHIBITION is 17.1%.

For the compound `CC(=O)N1CCC2(CC1)CN(CC1CC1)c1ccc(F)cc12`, the INHIBITION was 37.6%. Take `O=C(NC1CC1)c1cc(NC(=O)N2CCSCC2)ccc1Cl`: the INHIBITION was 57.6%. Take `CN1CC2(CCN(C(=O)CCCOCc3ccccc3)C2)OC1=O` (configuration not stated): the INHIBITION was 12.4%. For `COCc1nc(N2CC[C@H](N(C)C)C2)c2cnn(C)c2n1`, the INHIBITION is recorded as -15.8%. The result for `CN(Cc1cnn(C)c1)C(=O)c1ccc(=O)n(C)n1` reads -19.7%; that for `O=C(c1ccnnc1)N1CC[C@H](OCC2CC2)[C@@H]1Cc1ccncc1`, 66.2%. The result for `CC(C)Cc1noc(CN2CCN(C(=O)c3cccc(F)c3)CC2)n1` reads -29.9%; that for `O=C(NC[C@H]1C[C@@H]2CCN1C[C@@H]2CN1CCOCC1)Nc1ccsc1`, 41.1%.

With `O=S(=O)(Cc1ccccc1)NCC1CCN(c2cnccn2)CC1`, the INHIBITION is -45.8%.

Turning to `CCOCc1ncn2c1CN(C(=O)c1ccoc1)CC2`, the INHIBITION came to 39.2%. With `FC(F)(F)c1cccc(OC2CCN(Cc3ncc[nH]3)CC2)c1` the figure was 79.7%; with `COCCN1CCOCC12CCN(C(=O)c1c[nH]c3ccccc13)CC2`, 57.9%. The result for `CCN(C(=O)C(C)C)C(c1cccnc1)c1ccc2c(c1)CCO2` (configuration not stated) reads 3.87%; that for `Cc1csc(N2CCN(C(=O)Cc3ccc(C)s3)CC2)n1`, -23.8%. The result for `COc1ccc(C(C)NS(=O)(=O)c2ccc3c(c2)CCC(=O)N3)cc1F` (configuration not stated) reads 20.2%; that for `Cn1cc(N2CC3(CCN(Cc4ccccc4)CC3)OCC2=O)cn1`, 14.1%.

For the compound `CCC(NC1CCN(C(=O)c2ccccc2)CC1)c1cccs1` (configuration not stated), the INHIBITION was 7.22%.

Regarding `CCS(=O)(=O)NCCCNc1ncnc2cc(F)c(F)cc12`, the INHIBITION is -30.5%.

As to `Cc1c(C(=O)N(CCN(C)C)Cc2ccccn2)oc2ccccc12`, the INHIBITION worked out at 63.7%. With `CCOCCC1(CNC(=O)c2ccc(C)nc2)CCCC1` the figure was -30.6%; with `N#CCCN(Cc1ccco1)C(=O)C1CCCc2ccccc21` (configuration not stated), 24.2%; with `Cc1nc(CN2C[C@@H]3CN(C(=O)C4(C#N)CC4)C[C@@H]3C2=O)cs1`, -20.2%. With `Cc1ccccc1C(=O)N1C[C@@H]2OCCN(c3ncccn3)[C@@H]2C1` the figure was -2.35%; with `O=C(NCC1CCC(c2ccnc3ncnn23)CC1)C1CC1` (configuration not stated), 21.1%. With `CC(C)c1noc(CCNC(=O)NCC2Cc3ccccc3O2)n1` (configuration not stated) the figure was -34.8%; with `O=C(CCC(=O)N1CCNC(=O)C1c1cccc(F)c1)NC1CCCC1` (configuration not stated), 55.5%; with `Cn1cc(S(=O)(=O)N2CCCC2Cn2ccnc2)cc1C(N)=O` (configuration not stated), 39.9%.

On to `CC(NC(N)=O)C(=O)N(C)CCCc1cc(-c2ccccc2)no1` (configuration not stated), for which the INHIBITION was 0.375%. The result for `COCCNc1ccccc1CNC(=O)NCc1nc(C)c(C)s1` reads 72%; that for `CCNC(=O)CN1CCN(c2cc(C)nc(-c3ccncc3)n2)CC1`, 48.1%; that for `CCOc1cc(CNC(=O)NCc2nc(C)c(C)s2)ccn1`, 30.1%. In the case of `CCS(=O)(=O)N(C)C1CCN(C(=O)c2ccc(Cl)cc2)CC1`, the INHIBITION came out at 47.4%.

Consider `N#Cc1c(C2CC2)cc(-c2ccc(O)cc2)nc1N`, for which the INHIBITION is -14.9%. As to `Cc1cccc(CN2C(=O)C[C@H]3[C@@H]2CCN3Cc2ccc(F)cc2)n1`, the INHIBITION is listed as -4.82%. As for `OC1CCCN(Cc2ccc(F)c3cccnc23)C1` (configuration not stated), the INHIBITION was determined as 54.4%. The result for `CC(C)CN1CC2(CCN(C(=O)C(O)c3cccc(Cl)c3)CC2)CC1=O` (configuration not stated) reads -28.9%; that for `O=C(NCc1cccs1)[C@]12COC[C@H]1CN(c1ncccn1)C2`, 2.41%. The result for `COc1ccccc1C1(CNCc2ccc(C#N)cc2)CCOCC1` reads 29.6%. With `CN(CCO)Cc1nnc(C2CCN(C(=O)C3CCOCC3)CC2)n1C` the figure was 39.1%; with `CSC1(CNC(=O)N(C)Cc2sccc2C)CCOCC1`, 43.4%; with `O=C(c1cscn1)N1C[C@H]2CCCC(OCc3cccnc3)[C@H]2C1` (some centres not stated), 4.2%. Consider `O=C([C@H]1CN(Cc2ccoc2)C[C@H]2OCC[C@@H]12)N1CCCCO1`, for which the INHIBITION is reported as 39.4%. On to `c1cn(-c2cncc(C3CCNCC3)n2)cn1`, for which the INHIBITION is reported as -64.7%.

Turning to `CCNc1ncc(C(=O)N(C)Cc2nc3ccccc3n2C)cn1`, the INHIBITION is reported as 16.2%. With `Cc1cccc(-c2nc(CN3CCCCC3Cn3cncn3)no2)c1` (configuration not stated), the INHIBITION came to 13.9%. With `CCC[C@@H]1CN(Cc2cc(C#N)n(C)c2C)C[C@H]1NS(C)(=O)=O` the figure was 64.4%; with `Cc1cc(=O)n(C)cc1NC(=O)Cc1ccc(C(F)(F)F)cc1`, 11.7%. Turning to `COCCn1ccc(=O)c(OCC(=O)Nc2ccc(OC)cc2)c1C`, the INHIBITION was -35.1%. On to `Cc1occc1C(=O)N(CCN(C)C)Cc1ccccn1`, for which the INHIBITION worked out at 51.3%. With `O=C(NCC(CO)Cc1ccc(Cl)cc1)c1ccncc1F` (configuration not stated) the figure was -11.1%. As to `CN(C)c1cc(C2CCCN(C(=O)c3noc4c3CCCC4)C2)ccn1` (configuration not stated), the INHIBITION is reported as 65.7%. In the case of `CCN1CCN(C(=O)COCc2cccc(OC)c2)CC1`, the INHIBITION was found to be -28.675%. With `CCc1c(C)sc2ncnc(N3CCN(C4CCOCC4)CC3)c12` the figure was 4.15%. The result for `COC(=O)[C@H](C)NC(=O)c1cnc(Cc2ccc(F)cc2)s1` reads 51.7%. Regarding `CCc1nc2n(n1)CC(NCCC(=O)Nc1cc(C)on1)CC2` (configuration not stated), the INHIBITION was determined as 7.08%. The result for `CC(C)n1nc(CN2CCCCC2)c2c1CN(C(=O)c1ccno1)C2` reads 26.5%; that for `CC(c1ccccc1)N(C)C(=O)Cn1cc(NC(=O)C(C)(C)C)cn1` (configuration not stated), -41.1%. With `COCc1cccc(NC(=O)NCCCN(C)S(C)(=O)=O)c1` the figure was -10.8%. As to `O=C(NCCCNC(=O)c1cccc(O)c1)Nc1ccc(Cl)cc1`, the INHIBITION turned out to be 45.5%. The result for `COc1cc(N2CC[C@H](O)[C@@H]2Cc2cnn(C)c2)ncn1` reads 22.7%; that for `Cc1noc([C@@H]2C[C@H]3CN(C(=O)C4CCN(C)CC4)C[C@H]3O2)n1`, 28.7%; that for `Cn1c(C(F)(F)F)nn(CCNC(=O)Nc2ccccc2Cl)c1=O`, 21%. With `CS(=O)(=O)N1CC[C@]2(C[C@@H](Oc3ccccn3)CO2)C1` the figure was 29%; with `Cc1ccc(C(=O)NCC(C)CN2CCCC2=O)c(=O)[nH]1` (configuration not stated), 37.1%; with `CN(CCCc1ccc(C(F)(F)F)cc1)Cc1nccn1C`, 66.8%. Turning to `Cc1nc(-c2noc3ccc(C(=O)NCCN(C)C)cc23)co1`, the INHIBITION is reported as 8.31%. As to `Cc1cccc2nc(CN3CCCC3Cn3cncn3)cn12` (configuration not stated), the INHIBITION is reported as 5.03%. With `CCCN1CCN(C(=O)c2cnn(-c3ccccc3F)c2)CC1`, the INHIBITION is -39.9%. With `c1cncc(COCC2CN(Cc3cccnc3)Cc3ccnn3C2)c1` (configuration not stated) the figure was -60.2%. The result for `COCc1nn(C(C)C)c2c1CCN(Cc1ccoc1)C2` reads -76.7%; that for `Cc1oncc1C(=O)N1CCOCC2(CCN(c3ccccn3)C2)C1` (configuration not stated), 45.1%; that for `CS(=O)(=O)c1ccc(NC(=O)N2C[C@H](O)[C@@H](N3CCOCC3)C2)cc1`, 67.5%. The result for `CC[C@H](C)Nc1ncc(-c2cccc(NC(=O)CNC)c2)cn1` reads -21.1%; that for `Cc1ccc2nc(-c3cnc(N)nc3)c(C)c(C(=O)N(C)C)c2c1`, 50.5%.

Regarding `O=C(CC1CCCCC1)N1CCN(C(=O)NCc2ccccn2)CC1`, the INHIBITION is 12.7%.

Turning to `COCC1c2c(cnn2CC2CC2)CCN1Cc1nccs1` (configuration not stated), the INHIBITION was 7.11%.

Consider `Cc1cnn(CC2CN(c3ncnc4[nH]ccc34)CCO2)c1` (configuration not stated), for which the INHIBITION is 19.4%. As for `CC(C)c1nc(CN(C)C(=O)c2ccc3c(c2)OCC(=O)N3)cs1`, the INHIBITION is on record as -19.9%.

Regarding `O=C1NCCN1C1CCCN(Cc2nnc(-c3ccc(F)cc3)o2)C1` (configuration not stated), the INHIBITION is given as 20.1%. As to `CCn1ccnc1CN1CCC(CNC(=O)c2ccc(C)nc2)C1` (configuration not stated), the INHIBITION worked out at 26.8%. As for `Fc1cnc(N2CC[C@@H]3O[C@@H](COCc4cccnc4)CC[C@@H]32)nc1`, the INHIBITION is 31.4%.

For the compound `CC(=O)N(Cc1c(F)cccc1F)C1CCCC1`, the INHIBITION was found to be 58.3%. With `Cc1csc(C2CCCCN2C(=O)CN(C)C(C)C)n1` (configuration not stated) the figure was -19.9%; with `Cc1ccnc(N2CCC(OCCN3CCCCC3)C2)n1` (configuration not stated), 48.9%. With `CCC(O)CN1CCN(C(=O)CCSC)CC1` (configuration not stated) the figure was 68.2%; with `Cc1nc(C2CCCN(C(=O)c3sc(C)nc3C)C2)no1` (configuration not stated), 43.4%; with `COc1cc(C(C)NCc2cscn2)ccc1SC(F)F` (configuration not stated), 27%. `O=C(CCc1cccnc1)N1CCCCC1c1ccn2ccnc2n1` (configuration not stated): the INHIBITION is on record as 45.6%.

In the case of `Cc1cnn(Cc2cc(F)ccc2F)c1NC(=O)NC1CC1`, the INHIBITION turned out to be 35.6%. With `O=C(NCCc1cccs1)[C@H]1CO[C@H]2CCNC[C@H]2C1` the figure was 39.8%; with `CN(C)CCOCC1CN(Cc2ccccn2)Cc2nnn(C)c21` (configuration not stated), -2.35%; with `CN(Cc1ccncc1)C1COC2(CCN(Cc3ccccn3)CC2)C1` (configuration not stated), 52%.

Turning to `O=C(NCCCO)C1(CC2CC(c3ccc(F)cc3)=NO2)CCOCC1` (configuration not stated), the INHIBITION was found to be 36%. With `Cc1cn2c(n1)CCC(NC(=O)CCCOCc1ccccc1)C2` (configuration not stated) the figure was 53.4%. Regarding `O=C(CC1CCCC1)N1CCn2cc(Cn3cccn3)nc2C1`, the INHIBITION came out at 31.1%. With `Cc1ccc(S(=O)(=O)NC(=O)C2(c3ccccc3)CCC2)c(C)c1`, the INHIBITION was determined as 21.1%. With `Cc1nnc(SCCCNC(=O)Cc2ccc3c(c2)OCO3)s1`, the INHIBITION is 40.9%. As to `CCOc1ccc(CN2CCCC(c3cc4ncccc4[nH]3)C2)cc1` (configuration not stated), the INHIBITION amounted to 81.5%. Take `CN(Cc1nc2ccsc2c(=O)[nH]1)C[C@@H]1CCCN2CCCC[C@H]12`: the INHIBITION is 68.4%. With `O=C(c1c[nH]cn1)N1CCOCC2(C1)CN(c1ccccc1)C(=O)CO2` (configuration not stated) the figure was 8.52%. With `Cc1ccc(CN2CCC(n3cc(CN4CCC(O)CC4)nn3)CC2)s1` the figure was 7.43%; with `Cc1cccc(N2CCN(c3ccn4c(=O)[nH]nc4n3)CC2)c1C`, 65.8%; with `CN(C)C(=O)CCC[S+]([O-])Cc1ccc(Cl)c(Cl)c1` (configuration not stated), 57.3%.
